Measurements published in PubChem BioAssay (EPA / NIEHS).
“And” between values parts separate entries of the source, which are not always exact repeats. Identical values can stand only once. Records with an inconclusive call do not appear. Some structures have more than one record in an assay (separate samples or runs), and their calls can disagree. The source made the active and inactive calls. How the source made its calls: active means hit-call score of the fitted dose curve at least 0.9, where 1 is the maximum; inconclusive means response in the unintended direction; inactive means score below 0.9.

Tests used:
[1] = TOX21_p53_BLA_p3_viability: Viability Assessment in the Tox21 HCT-116 p53 Agonism Beta-lactamase Assay, Phase 3 (AID 2283593);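 further: cells exposed to compound for 16 h before reading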
In short: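 HCT-116 cells (4000/well) rested 5 h at 37C, then got DMSO compounds by pin tool (217-fold dilution) for 16 h at 37C, 5% CO2. After the bla read, CellTiter-Glo was added and luminescence read at 30 min, room temperature.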

[2] = molecular target: Cellular tumor antigen p53 (Homo sapiens) (UniProt P04637); experiment: TOX21_p53_BLA_p3_ratio: Tox21 HCT-116 p53 Agonism Beta-lactamase Assay, Ratio, Phase 3 (AID 2283596)
In short: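 HCT116 p53-bla cells (4000/well) given compound in DMSO (217-fold dilution) after 5 h, incubated 16 h at 37C. CCF4-AM substrate 2 h at room temperature; 460/530 nm emission ratio, gain fitted against DMSO.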

[3] = TOX21_p53_BLA_p4_viability: Viability Assessment in the Tox21 HCT-116 p53 Agonism Beta-lactamase Assay, Phase 4 (AID 2283597);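 further: hits lower the luminescence signal meaning cytotoxicity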
In short: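 Cells plated, 5 h pre-incubation; DMSO compounds pinned (217-fold dilution); 16 h, 37C/5% CO2; CCF4-AM 2 h RT; CellTiter-Glo 30 min RT; luminescence read.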

[4] = molecular target: Cellular tumor antigen p53 (Homo sapiens) (UniProt P04637); experiment: TOX21_p53_BLA_p5_ratio: Tox21 HCT-116 p53 Agonism Beta-lactamase Assay, Ratio, Phase 5 (AID 2283599)
In short: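 HCT-116 cells carrying a p53-inducible beta-lactamase reporter were seeded at 4000 cells/well and dosed after 5 h with compound in DMSO (217-fold dilution). After 16 h at 37C, CCF4-AM substrate was added for 2 h, and the 460/530 nm emission ratio was scored as gain-of-signal versus DMSO.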

[5] = molecular target: Cellular tumor antigen p53 (Homo sapiens) (UniProt P04637); experiment: TOX21_p53_BLA_p4_ratio: Tox21 HCT-116 p53 Agonism Beta-lactamase Assay, Ratio, Phase 4 (AID 2283601)
In short: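 HCT116 cells carrying an inducible beta-lactamase reporter were plated at 4000 cells/well, rested 5 h, then exposed to compounds in DMSO (217-fold dilution) for 16 h at 37C. CCF4-AM substrate was loaded 2 h at room temperature; 460/530 nm emission ratio scored gain-of-signal versus DMSO.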

[6] = Tanguay_ZF_120hpf_MORT_legacy: (Legacy) Oregon State University Tanguay Lab 120 Hour Post-fertilization zebrafish Assay for Mortality (AID 2283633);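 on AC50: fitted as increase in binary mortality versus DMSO negative control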
In short: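 5D WT zebrafish, chorion removed 4 hpf; 1 embryo/well from 6 hpf; static exposure to 120 hpf, 28C, dark, sealed. Final DMSO 0.64%. Readout: binary mortality, brightfield, 24 + 120 hpf; DMSO as negative control.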

[7] = Tanguay_ZF_120hpf_YSE_legacy: (Legacy) Oregon State University Tanguay Lab 120 Hour Post-fertilization zebrafish Assay for Yolk Sac Edema (AID 2283634);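 on AC50: actives raise the incidence of yolk sac edema above the DMSO baseline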
In short: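 Dechorionate (pronase, 4 hpf) → place one 6 hpf embryo per well → static compound exposure, sealed and foil-covered, 28C, to 120 hpf → record yolk sac edema as present or absent. Final DMSO 0.64%.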

[8] = Tanguay_ZF_120hpf_AXIS_legacy: (Legacy) Oregon State University Tanguay Lab 120 Hour Post-fertilization zebrafish Assay for Body Axis Malformation (AID 2283635);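 on AC50: potency for an increased fraction of larvae scored with body axis malformation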
In short: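 Chorion is removed with pronase at 4 hpf, then single 6 hpf embryos are dosed (final DMSO 0.64%) and held statically at 28C in sealed, foil-covered plates. At 120 hpf body axis malformation is recorded as present or absent.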

[9] = Tanguay_ZF_120hpf_EYE_legacy: (Legacy) Oregon State University Tanguay Lab 120 Hour Post-fertilization zebrafish Assay for Eye Malformation (AID 2283636);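 further: binary presence or absence of eye malformation scored by brightfield in 120 hpf larvae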
In short: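 Dechorionated wild-type Tropical 5D zebrafish embryos were exposed statically from 6 hpf, one per well, to 120 hpf at 28C in sealed, foil-covered plates with 0.64% DMSO. Eye malformation was scored present/absent by brightfield microscopy against DMSO controls.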

[10] = TOX21_p53_BLA_p5_viability: Viability Assessment in the Tox21 HCT-116 p53 Agonism Beta-lactamase Assay, Phase 5 (AID 2283600)
In short: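 4000 cells/well; 5 h pre-incubation; DMSO compounds pin-transferred, 217-fold dilution; 16 h, 37C/5% CO2; CCF4-AM 2 h RT; CellTiter-Glo 30 min RT; luminescence.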

Measured: AC50

Cellular tumor antigen p53 (Homo sapiens), sequence (P04637 whole entry, looked up): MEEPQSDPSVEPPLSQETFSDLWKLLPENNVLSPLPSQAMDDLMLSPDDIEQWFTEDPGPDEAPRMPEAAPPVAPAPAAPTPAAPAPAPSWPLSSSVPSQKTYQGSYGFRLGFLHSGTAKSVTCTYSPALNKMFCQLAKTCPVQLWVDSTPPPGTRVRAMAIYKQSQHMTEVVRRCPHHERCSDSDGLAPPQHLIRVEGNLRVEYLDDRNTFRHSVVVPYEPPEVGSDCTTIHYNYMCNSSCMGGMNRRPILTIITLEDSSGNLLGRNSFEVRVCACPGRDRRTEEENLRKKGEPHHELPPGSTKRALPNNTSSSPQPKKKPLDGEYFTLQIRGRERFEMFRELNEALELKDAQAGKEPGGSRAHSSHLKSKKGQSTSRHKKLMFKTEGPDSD

O=C(Nc1ccc(Cl)cc1)Nc1ccc(Cl)c(Cl)c1
inactive: [1] | [3] | [4] | [6] | [7] | [8]
active: [2] 5.76 µM and 4.62 µM and 6.38 µM | [4] 6.25 µM and 12.1 µM | [5] 4.01 µM and 4.85 µM and 6.48 µM

O=CCCCC=O
inactive: [1] | [3] | [4] | [5] | [6] | [7] | [8] | [9]
active: [1] 83.5 µM and 84.6 µM | [2] 69.9 µM and 37 µM

Oc1ccccc1
not listed: [10]
inactive: all other assays above

CN(C)C(=O)C1(N2CCCCC2)CCN(CC[C@@]2(c3ccc(Cl)c(Cl)c3)CN(C(=O)c3ccccc3)CCO2)CC1
active: [1] 70.5 µM | [2] 82.3 µM | [3] 34 µM | [4] 82 µM | [5] 48.5 µM | [6] 16.4 µM
inactive: [7] | [8] | [9]

CC(C)(c1cc(Br)c(O)c(Br)c1)c1cc(Br)c(O)c(Br)c1
inactive: [7] | [8] | [9]
active: [1] 55.7 µM and 52.9 µM and 46 µM | [2] 50.4 µM and 63.7 µM and 58.5 µM | [3] 34.3 µM and 46 µM | [4] 67.7 µM and 76.3 µM and 65.8 µM | [10] 44 µM and 57 µM and 63.6 µM | [5] 58.8 µM and 71.4 µM and 63.2 µM | [6] 4.89 µM

CCCCCCCCCCCO
not listed: [5]
inactive: all other assays above

CC(O)CC(C)(C)O (stereo unspecified)
inactive: all assays above

CCN(CC)C(=O)c1cc(S(=O)(=O)Cc2ccccc2)c(N2CCC(c3ccccc3)CC2)cc1N(CC)CCN(C)C
active: [1] 30.3 µM | [3] 17.9 µM and 25.1 µM | [10] 40.1 µM | [5] 32.6 µM and 42.6 µM | [6] 11.7 µM | [8] 18.2 µM
inactive: [1] | [2] | [4] | [7] | [9]

C[C@]12CC[C@@H]3c4ccc(O)cc4CC[C@H]3[C@@H]1CC[C@H]2O
active: [2] 67.5 µM and 15.8 µM | [4] 73.4 µM and 16.7 µM | [5] 26.2 µM
not listed: [10]
inactive: all other assays above

Cc1cn([C@H]2C[C@H](N=[N+]=[N-])[C@@H](CO)O2)c(=O)[nH]c1=O
not listed: [10]
inactive: all other assays above

CC1(C)NC(=O)N(c2ccc([N+](=O)[O-])c(C(F)(F)F)c2)C1=O
not listed: [8] | [10]
inactive: all other assays above

c1ccc2ccccc2c1
inactive: [1] | [2] | [4] | [5] | [6] | [8]

CCCC(=O)OCCC(C)C
not listed: [1] | [5] | [10]
inactive: all other assays above

Cc1cc2c(cc1C(F)(F)F)N(C(=O)Nc1ccc(Oc3cccnc3C)nc1)CC2
not listed: [4] | [10]
inactive: all other assays above

Cc1oc2c(NC(=O)c3c(Cl)cccc3Cl)cccc2c1C(C)(C)O
active: [6] 26 µM
not listed: [5] | [10]
inactive: all other assays above

O=C1c2ccccc2C(=O)N1CCc1noc(-c2ccc(CN3CCCCCC3)s2)n1
not listed: [5] | [10]
inactive: all other assays above

CC[C@H](NC(=O)c1cc(F)ccc1NS(=O)(=O)c1cccc2cccnc12)c1ccccc1
active: [5] 67.2 µM
not listed: [7] | [9] | [10]
inactive: all other assays above

CC1=CC(=O)/C(=C(/C)O)C(=O)O1
not listed: [3] | [9] | [10]
inactive: all other assays above

O=C(O)Cn1c(=O)n(Cc2ccc(Br)cc2F)c(=O)c2ccc(Cl)cc21
not listed: [2] | [10]
inactive: all other assays above

O=C(O)c1ccccc1C(=O)OCc1ccccc1
not listed: [3] | [9] | [10]
inactive: all other assays above

O=C(O)c1ccccc1-n1cc(C(=O)O)c(=O)c2cc(Nc3c(F)cc(F)cc3Cl)c(Cl)cc21
inactive: [5] | [6] | [7] | [9]

O=c1ccc2ccccc2o1
not listed: [1]
inactive: all other assays above

Clc1cc(Cl)c2c(c1)N=C1CCCCCN1C2
active: [7] 21.5 µM | [8] 7.43 µM
not listed: [10]
inactive: all other assays above
